Bioassay records from PubChem.
In the library only some 2.8% were active in any assay of this set; here they are far more common.
PI5P4Ka inh – inhibitors of human PI5P4K alpha. 330,000 tested, 1.2% active. P48426. PI5P4Kalpha enzyme, ADP-Glo luminescence, 60 min; hits give low values. max response, %; active means max response of -50% or lower; inconclusive means between -30% and -50%; inactive means -30% or higher; further: value at the top dose of about 77 µM; on the % scale 0 is the no-effect control and ±100 the full control effect
Target sequence (P48426 whole entry, looked up): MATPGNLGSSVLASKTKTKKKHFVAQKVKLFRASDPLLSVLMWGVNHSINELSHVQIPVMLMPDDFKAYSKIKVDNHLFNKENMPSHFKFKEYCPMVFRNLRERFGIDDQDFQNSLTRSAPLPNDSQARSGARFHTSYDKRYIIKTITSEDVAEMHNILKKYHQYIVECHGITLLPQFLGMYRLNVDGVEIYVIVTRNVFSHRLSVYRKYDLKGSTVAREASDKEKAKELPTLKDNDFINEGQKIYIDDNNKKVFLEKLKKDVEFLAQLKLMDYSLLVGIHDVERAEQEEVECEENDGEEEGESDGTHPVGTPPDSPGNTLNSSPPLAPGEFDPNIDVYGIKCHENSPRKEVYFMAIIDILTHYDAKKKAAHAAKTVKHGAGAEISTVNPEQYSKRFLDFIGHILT
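Reactions run in 0.038 M HEPES pH 7.4, 0.28 mM EGTA, 0.1% CHAPS and 5% DMSO, with PI5P4Kalpha, substrate, compound and 5 microM ATP final, one hour at room temperature. Readout is ADP-Glo luminescence.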
Pol kappa inh – DNA polymerase kappa (human) inhibition; Q9UBT6; purified Pol kappa, fluorescent DNA synthesis assay, 10 min; Potency, µM (titrated, usually from 107 µM), for the others: at the top dose activity, negative = inhibition, actives largely listed as inhibitors; 400,000 tested, 0.53% active; further: potency means the concentration at half of the fitted maximal effect; on the % scale 0 is the no-effect control and ±100 the full control effect
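50 nM final substrate added after 15 min RT preincubation of 10 nM Pol kappa with compound; fluorescence read at 0 and 10 min.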
Pol iota inh – DNA polymerase iota (human) inhibition; Q9UNA4; Pol iota fluorescent replication assay, 10 min; Potency, µM (titrated, usually from 115 µM), without a hit: top-dose activity, negative = inhibition, usual class: inhibitors; 390,000 tested, 1% active; AID 588590; further: potency means the concentration at half of the fitted maximal effect
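Fluorescent replication assay read twice, at 0 min and 10 min after adding 50 nM (final) substrate. Enzyme (10 nM) and compounds were first incubated 15 min at room temperature; enzyme-free buffer wells were negative controls.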
WRN inhibitor – inhibitors of human WRN helicase; Q14191; WRN helicase unwinding, fluorescent forked duplex, kinetic; Potency, µM (highest dose often 114 µM), for the others: at the top dose activity change, negative = inhibition, actives largely listed as inhibitors; 360,000 tested, 0.46% active; further: potency means the concentration at half of the fitted maximal effect; on the % scale 0 is the no-effect control and ±100 the full control effect; nearly all actives have a fitted effect of over 55% in size
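WRN at 20 nM final was preincubated with compound for 15 min at room temperature; reaction started with 100 nM forked duplex oligonucleotide carrying fluorophore and quencher plus 2 mM ATP (final). Unwinding followed kinetically by red fluorescence (ex 525/em 598 nm).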
Pol beta inh – blocks human DNA polymerase beta activity. P06746. Pol beta primer extension/strand displacement, fluorescence kinetic. Potency, µM (titrated, usually from 114 µM), inactives show at the highest dose activity change, negative = inhibition, usual class: inhibitors. 340,000 tested, 1.3% active; further: potency means the concentration at half of the fitted maximal effect; on the % scale 0 is the no-effect control and ±100 the full control effect
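Enzyme-only controls used 10 nM Pol beta; buffer lacking enzyme served as negative control. Compound preincubated 15 min, then 50 nM substrate added; 0 and 10 min reads at room temperature.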
POLH inh – blocks human DNA polymerase eta activity. Q9Y253. Potency, µM (top dose mostly 114 µM), inactives show top-dose activity change, negative = inhibition, most hits filed as inhibitors. recombinant Pol eta, fluorescent DNA replication assay. 390,000 tested, 1.2% active; further: potency means the concentration at half of the fitted maximal effect; on the % scale 0 is the no-effect control and ±100 the full control effect
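Pol eta (10 nM) was preincubated with compounds for 15 min at room temperature, after which fluorescent replication substrate (50 nM final) was added to start the reaction. Fluorescence was read kinetically at 0 and 10 min.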
* = called active by the depositor; [ ] = dose if it differs, or a comment. Unless noted, the call rests on the fitted dose curve; in most records, active means well fitted curve in the direction sought with a large enough effect; inconclusive means small, poorly fitted or top-dose-only effect, or another doubt; inactive means no such curve, though single readings can be large; an effect the other way counts as inactive or inconclusive.

Results for CC1(C)CC(=O)C2=C(C1)Nc1[nH]c(=S)[nH]c(=O)c1C2c1ccccc1 (centres undefined) ?
PI5P4Ka inh: -57*; Pol kappa inh: 3%; Pol iota inh: inconclusive; WRN inhibitor: -8%; Pol beta inh: 15%; POLH inh: -7%

What do the screens show for `CC1CC1C(=O)OCC(=O)Nc1ncc(Cl)cc1Cl` (centres undefined)?
PI5P4Ka inh: inconclusive; Pol kappa inh: inconclusive; Pol iota inh: 14µM*; WRN inhibitor: inconclusive; POLH inh: 28µM*

How did CN(Cc1ccccc1)C(=O)c1csc([C@@H]2C[C@H](O)[C@@H](CO)O2)n1 do in these assays?
PI5P4Ka inh: 0; WRN inhibitor: 12%[57.1 µM]

What do the screens show for `O=C(CCc1nc2ccccc2c(=O)[nH]1)Nc1nc(-c2cccs2)cs1`?
PI5P4Ka inh: -5; Pol kappa inh: 2%; Pol iota inh: 33%; WRN inhibitor: -4%; POLH inh: -15%

How did Cc1ccc(NC2=C(NC(=O)c3ccccc3)C(=O)c3ccccc3C2=O)cc1Cl do in these assays?
PI5P4Ka inh: -52*; Pol kappa inh: 5%; Pol iota inh: inconclusive; WRN inhibitor: -6%; Pol beta inh: 9%; POLH inh: -18%

How did O=C(/C=C/c1ccco1)Nc1nc(-c2ccccc2)cs1 do in these assays?
PI5P4Ka inh: -5; Pol kappa inh: 2%; Pol iota inh: 31%; WRN inhibitor: -22%; Pol beta inh: 0%; POLH inh: -6%

What do the screens show for `CCS(=O)(=O)N1CCC(C(=O)NCc2ccco2)CC1`?
Pol kappa inh: 11%; Pol iota inh: 76%; WRN inhibitor: -1%; Pol beta inh: 30%; POLH inh: -11%

How did O=C(Nc1ccc2oc(-c3ccccc3F)nc2c1)c1ccc([N+](=O)[O-])o1 do in these assays?
PI5P4Ka inh: -5; Pol kappa inh: -6%[60.1 µM]; Pol iota inh: inconclusive; WRN inhibitor: 4%; Pol beta inh: 11µM*; POLH inh: 4%

What do the screens show for `O=C(CCl)N1CCN2C(=O)c3ccccc3C12c1ccc(Cl)cc1` (centres undefined)?
PI5P4Ka inh: -7; Pol kappa inh: 2%; Pol iota inh: 69%; WRN inhibitor: -4%; Pol beta inh: -21%; POLH inh: 79µM*

Results for CS(=O)(=O)N1CCN(/[N+]([O-])=N/Oc2ccc([N+](=O)[O-])cc2[N+](=O)[O-])CC1 (tested in a mixture with another compound) ?
Pol kappa inh: -14%; Pol iota inh: inconclusive

What do the screens show for `CCc1ccc(NC(=O)C(=O)NCC(c2ccc3c(c2)OCO3)N2CCOCC2)cc1` (centres undefined)?
Pol kappa inh: -9%[60.1 µM]; Pol iota inh: 7%; Pol beta inh: 4%; POLH inh: -17%

How did COc1ccc(Br)cc1C1Nc2cccc3cccc(c23)N1 do in these assays?
PI5P4Ka inh: 5; Pol kappa inh: -2%; Pol iota inh: 53%; WRN inhibitor: -6%; Pol beta inh: 79µM*; POLH inh: -19%

How did Cc1ccc(C(C)C)c(OCC(=O)Nc2ccc(S(=O)(=O)Nc3onc(C)c3C)cc2)c1 do in these assays?
Pol kappa inh: 1%; Pol iota inh: -19%; Pol beta inh: inconclusive

What do the screens show for `Cc1c(CC(=O)NCCCC(=O)O)c(=O)oc2cc3occ(-c4ccccc4)c3cc12`?
PI5P4Ka inh: -6; Pol kappa inh: -9%; Pol iota inh: -19%; WRN inhibitor: -13%; Pol beta inh: 24%; POLH inh: 17%

What do the screens show for `CCOC(=O)c1cc(CC)sc1NC(=O)COC`?
Pol kappa inh: -11%; Pol iota inh: 4%[58.9 µM]; WRN inhibitor: 6%; Pol beta inh: 21%; POLH inh: 4%

How did COc1ccc(N)c2c1C(=O)c1ccccc1C2=O do in these assays?
PI5P4Ka inh: 1; Pol kappa inh: inconclusive; Pol iota inh: inconclusive; WRN inhibitor: 20µM*; Pol beta inh: inconclusive; POLH inh: -20%

What do the screens show for `O=C(O)c1ccc(O)c(O)c1`?
PI5P4Ka inh: -1; Pol kappa inh: -7%; Pol iota inh: inconclusive; WRN inhibitor: 5%; Pol beta inh: 25µM*; POLH inh: -5%

Results for CCOc1cc(/C=C2\C(=O)N(c3ccc(C(N)=O)cc3)N=C2C)ccc1OC(=O)c1cccs1 ?
PI5P4Ka inh: -25; Pol kappa inh: -5%; Pol iota inh: inconclusive; WRN inhibitor: inconclusive; Pol beta inh: 0%; POLH inh: 50µM*

How did c1ccc(-c2cc(-c3ccccc3)c3c(n2)-c2ccccc2OC3)cc1 do in these assays?
Pol kappa inh: -1%; Pol iota inh: -4%; Pol beta inh: 32%; POLH inh: -15%

Results for CN(c1ccc(-c2csc(NC(=O)C3CC(=O)N(Cc4ccco4)C3)n2)cc1)S(C)(=O)=O (centres undefined) ?
PI5P4Ka inh: inconclusive; Pol kappa inh: inconclusive; Pol iota inh: 45µM*; WRN inhibitor: -14%; POLH inh: 50µM*

What do the screens show for `N#Cc1ccccc1Cn1c(=O)n(Cc2ccc(C(=O)NCc3ccco3)cc2)c(=O)c2sccc21`?
PI5P4Ka inh: -11; Pol kappa inh: -26%; Pol iota inh: -6%; WRN inhibitor: -11%; Pol beta inh: inconclusive; POLH inh: -15%

Results for Fc1ccc(N=c2ssnc2Cl)c(F)c1 ?
PI5P4Ka inh: -62*; Pol kappa inh: -4%; Pol iota inh: inconclusive; WRN inhibitor: 32µM*; Pol beta inh: -4%; POLH inh: -17%

Results for CCCCCOc1ccc(/C=c2\sc3nc(=O)c(-c4ccccc4)nn3c2=O)cc1OC ?
PI5P4Ka inh: 3; Pol kappa inh: -19%; Pol iota inh: 7%; WRN inhibitor: -22%; Pol beta inh: -8%; POLH inh: -3%

What do the screens show for `CC(=O)Nc1nonc1NC(C)=O`?
PI5P4Ka inh: 0; Pol kappa inh: -6%; Pol iota inh: -2%; WRN inhibitor: 6%; Pol beta inh: -6%; POLH inh: -12%

How did O=C(CSc1nnc(SCc2cccc3ccccc23)s1)N=Nc1c(O)[nH]c2ccccc12 do in these assays?
Pol beta inh: 13µM*

What do the screens show for `Cc1ccc(O)c(C(CC(=O)NCC2(c3ccccc3)CCCC2)c2ccccc2)c1` (centres undefined)?
Pol kappa inh: -13%; Pol iota inh: inconclusive; Pol beta inh: -29%

Results for CCOC(=O)C1=C(C)N(CCCC(=O)O)C(=O)NC1c1ccc(OC)cc1 (centres undefined) ?
PI5P4Ka inh: -71*; Pol kappa inh: 8%; Pol iota inh: 28%; WRN inhibitor: -4%; Pol beta inh: 2%; POLH inh: -4%

What do the screens show for `CCOc1ccccc1Nc1nc2ccccc2n2cnnc12`?
PI5P4Ka inh: 6; Pol kappa inh: -2%; Pol iota inh: 16%; WRN inhibitor: -5%; Pol beta inh: 1%; POLH inh: -18%

What do the screens show for `CN(Cc1ccco1)c1cc(-c2ccoc2)ncn1`?
Pol kappa inh: 25µM*

Results for COc1cc2sc3ccc(-c4ccc5[nH]ccc5c4)cc3c(=O)c2cc1OC ?
PI5P4Ka inh: -7; Pol kappa inh: -44%; Pol iota inh: 79µM*; WRN inhibitor: -10%; POLH inh: -6%
